Each structure is given as a SMILES string. “And” between values parts separate entries of the source, which are not always exact repeats. Equal entries are not always repeated. The campaign covered roughly 190,000 compounds. About 1,300 (0.68%) were called active. Rule as the data show it: active = inhibition above about 50%; inactive = the rest. The entries come from a sample that favours actives as a whole. Some compounds were tested as several samples or in several runs, with calls that do not always agree.

For this test, the target named is Mannose-6-phosphate isomerase (Homo sapiens) (UniProt P34949). The test is described as follows: MPI inhibition at elevated mannose 6-phosphate – biochemical, fluorescence intensity, high mannose 6-phosphate, primary screen (AID 1220). To be noted: recombinant PMI enzyme, coupled fluorescence intensity; at 20 µM; stronger effect = higher value.
Sequence of Mannose-6-phosphate isomerase (Homo sapiens) (P34949 whole entry, looked up): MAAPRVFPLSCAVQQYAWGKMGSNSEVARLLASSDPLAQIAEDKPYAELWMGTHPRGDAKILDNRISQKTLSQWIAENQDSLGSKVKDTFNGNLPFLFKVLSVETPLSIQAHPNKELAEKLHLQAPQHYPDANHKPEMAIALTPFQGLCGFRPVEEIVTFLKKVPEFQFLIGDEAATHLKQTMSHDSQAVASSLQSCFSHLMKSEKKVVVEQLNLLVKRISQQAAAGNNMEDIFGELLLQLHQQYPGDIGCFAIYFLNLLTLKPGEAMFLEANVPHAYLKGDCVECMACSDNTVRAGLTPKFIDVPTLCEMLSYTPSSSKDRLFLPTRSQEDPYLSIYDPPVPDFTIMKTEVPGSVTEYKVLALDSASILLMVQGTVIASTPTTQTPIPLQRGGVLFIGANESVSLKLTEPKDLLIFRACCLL
For `O=c1[nH]c(=O)n(Cc2ccccc2Cl)c(O)c1C=Nc1ccc(F)cc1`, the inhibition is 13.7% (inactive). On to `Cc1ccccc1OP(N)(=O)Oc1ccccc1C`, for which the inhibition is 3% (inactive). On to `Oc1ccc2ccccc2c1CN1CC=C(c2ccccc2)CC1`, for which the inhibition was 38.8% (inactive).

In the case of `COc1cc(/C=C2\C(=O)NC(=O)N(c3ccc(C)cc3)C2=O)cc(OC)c1O`, the inhibition is 67.6% (active). The result for `CCN(CC)C(=O)N[C@H]1C[C@@H]2c3cccc4[nH]cc(c34)C[C@H]2N(C)C1` reads -0.8% (inactive). For the compound `Cc1ccccc1-n1c(O)c(/C=N/N2CCOCC2)c(=O)[nH]c1=S`, the inhibition is 55.7% (active).

On to `COc1cc(/C=C2\C(=O)NC(=O)N(c3ccccc3)C2=O)cc(OC)c1O`, for which the inhibition is 13% (inactive).

Turning to `O=C(CN1CC(c2ccccc2)CC1=O)Nc1cccc(F)c1` (stereo not given), the inhibition is 3.7% (inactive). With `COc1ccc2ccc(O)c(CN3CC=C(c4ccccc4)CC3)c2c1`, the inhibition is 57.7% (active). For the compound `COCCCn1c(N)c(C(=O)NCCC(C)C)c2nc3ccccc3nc21`, the inhibition is 63.7% (active). The result for `O=C(NC1(C(F)(F)F)Oc2ccccc2O1)N1CCC2(CC1)OCCO2` reads 3.8% (inactive); that for `COCCNC(=O)c1c(N)n(CCC(C)C)c2nc3ccccc3nc12`, 34.1% (inactive). The result for `O=C(c1ccc2c(c1)ncn2-c1ccc(F)cc1F)N1CCC2(CC1)OCCO2` reads -2.9% (inactive); that for `C=CCn1c(O)c(C=Nc2ccc(N(CC)CC)cc2)c(=O)[nH]c1=O`, 4% (inactive).

Take `Nc1c(C(=O)NCCCc2ccccc2)c2nc3ccccc3nc2n1Cc1cccs1`: the inhibition was 17.4% (inactive). As for `O=c1[nH]c(=S)n(-c2ccccc2)c(O)c1/C=N/N1CCOCC1`, the inhibition was 3.4% (inactive).

With `CCN1CCN(Cc2cc(Br)cc(OC)c2O)CC1`, the inhibition is 18% (inactive). Regarding `CN1C[C@H](CNC(=O)OCc2ccccc2)C[C@@H]2c3cccc4c3c(cn4C)C[C@H]21`, the inhibition was 58.2% (active). Next, `CCCCn1c(O)c(C(CC)=Nc2ccc(OC)cc2OC)c(=O)[nH]c1=O`: 17.6% (inactive). Next, `N#Cc1cc2c(nc1SCC(=O)Nc1ccc(Cl)cc1)C1CCN2CC1`: -2.2% (inactive). The result for `COc1ccc(OC)c(N2C(=O)NC(=O)/C(=C/c3ccc([N+](=O)[O-])s3)C2=O)c1` reads 56.6% (active); that for `CCCC1(CCC)C(=O)NC(=Nc2ccc(C)cc2)NC1=O`, 2.5% (inactive); that for `Oc1ccc(/C=N/NP(=S)(c2ccccc2)c2ccccc2)cc1`, 8.7% (inactive). `O=C(Cn1cnc2sc3c(c2c1=O)CCCC3)NCCC(=O)N1CCC2(CC1)OCCO2`: the inhibition was 1.1% (inactive). The result for `O=C(NC1(C(F)(F)F)Oc2ccc(Cl)cc2O1)N1CCC2(CC1)OCCO2` (stereo not given) reads 70.3% (active); that for `CCCCNC(=O)c1c(N)n(Cc2ccc3c(c2)OCO3)c2nc3ccccc3nc12`, 69.1% (active); that for `Cc1ccc(-n2c(O)c(/C=N/N3CCOCC3)c(=O)[nH]c2=S)cc1`, 29% (inactive). Next, `O=[N+]([O-])c1ccc(N2CCCC2)c2ncccc12`: 22.1% (inactive); `CN1CCN(c2ccc(S(C)(=O)=O)cc2[N+](=O)[O-])CC1`: -13.1% (inactive); `COc1ccc(N2C(=O)NC(=O)/C(=C\c3ccc([N+](=O)[O-])s3)C2=O)cc1`: -53.3% (inactive). As to `O[C@H]1C2CCC1C(N1CCCCC1)CC2` (stereo not given in full), the inhibition was 5.7% (inactive). Turning to `CCN(CC)c1ccc(N=Cc2c(O)n(Cc3ccccc3)c(=O)[nH]c2=O)cc1`, the inhibition was 13.5% (inactive) and 50.6% (active). The result for `CCC(C)OC(=O)c1c(N)n(Cc2cccs2)c2nc3ccccc3nc12` (stereo not given) reads 8.2% (inactive); that for `CCCOC(=O)c1c(N)n(Cc2cccs2)c2nc3ccccc3nc12`, -0.8% (inactive); that for `CCc1cccc(C)c1NC(=S)N1CC2CC(C1)c1cccc(=O)n1C2` (stereo not given), -3.9% (inactive). The result for `O=[N+]([O-])[N-][n+]1cnn(Cc2ccccc2)c1` reads -10.9% (inactive); that for `O=[N+]([O-])c1ccc(N2CCCC2)c(F)c1Br`, 8.1% (inactive); that for `CCCC1=C(C(=O)OCC)C2(C(=O)Nc3ccc(C)cc32)C(C#N)=C(N)O1` (stereo not given), 8.5% (inactive).

As for `COc1ccc(CCn2c(O)c(/C=N/NC(=O)c3ccncc3)c(=O)[nH]c2=O)cc1OC`, the inhibition is -12.8% (inactive). Next, `CC(C(=O)c1c[nH]c2ccccc12)N1CCc2ccccc2C1` (stereo not given): 6.1% (inactive); `CC(=O)c1c(O)n(C)c(=S)n(-c2ccccc2)c1=O`: -1.3% (inactive); `O=[N+]([O-])c1ccc(N2CCCCCC2)c2ncccc12`: 63.7% (active).

As to `CCN(CC)c1ccc(N=Cc2c(O)n(-c3ccc(Cl)cc3)c(=O)[nH]c2=O)cc1`, the inhibition was 39.5% (inactive). For the compound `CC(C)CCN1CCN(Cc2c(F)cccc2Cl)CC1CCO` (stereo not given), the inhibition is -1.1% (inactive). The result for `CCN(CC)c1ccc(N=Cc2c(O)n(CCC3=CCCCC3)c(=O)[nH]c2=O)cc1` reads 58.1% (active); that for `CCOc1ccc(-n2c(O)c(C=Nc3ccc(N(CC)CC)cc3)c(=O)[nH]c2=O)cc1`, 18.2% (inactive).

Turning to `CC(=O)OC1(c2ccccc2)CCN(C)C(C)C1C` (stereo not given), the inhibition was -7.2% (inactive). Next, `COc1cc2c(cc1OC)-c1c(OC)c(OC)cc3c1[C@H](C2)N(C)CC3`: -16.2% (inactive); `CCOC(=O)c1c(NC(=O)c2c(N)n(CCCOC)c3nc4ccccc4nc23)sc2c1CCCC2`: 24.1% (inactive); `Nc1ccncc1Cl`: -4.4% (inactive).

On to `CCC(=Nc1ccc(OC)cc1OC)c1c(O)[nH]c(=O)[nH]c1=O`, for which the inhibition was 30.1% (inactive). The result for `CN(CCOc1ccc(C=C2C(=O)NC(=O)NC2=O)cc1)c1ccccn1` reads -5.1% (inactive); that for `O=[N+]([O-])c1ccc(N2CCNCC2)cc1N1CCCCC1`, 9.9% (inactive); that for `CNC(=O)Oc1ccc(-c2cn3cc(C)ccc3n2)cc1`, 4.6% (inactive). With `CC(=O)c1ccc2c(c1)C1C(Cl)C(Sc3ccccc3[N+](=O)[O-])CC1C(C(=O)O)N2` (stereo not given), the inhibition was -51.9% (inactive). The result for `CC(=O)NC1C(OC(=O)Cc2ccccc2)OC(COC(C)=O)C(OC(C)=O)C1OC(C)=O` (stereo not given) reads -6% (inactive). The result for `Oc1ccc(/C=N/NP(=S)(c2ccccc2)c2ccccc2)c(O)c1O` reads 52.2% (active); that for `CN1CCN(c2c(C#N)c(C(F)(F)F)nn2C)CC1`, -13.8% (inactive). The result for `CCOc1cc(C2C(C#N)=C(N)Oc3c2c(=O)oc2ccccc32)ccc1OC(=O)c1cccs1` (stereo not given) reads 2.8% (inactive); that for `O=C(CCl)NCC1CCCO1` (stereo not given), 0.5% (inactive).

Turning to `COC(=O)CC1=C(C(=O)OC)C2(C(=O)Nc3c(C)cccc32)C(C#N)=C(N)O1` (stereo not given), the inhibition was 4.4% (inactive). The result for `CC1CN(c2ccc([N+](=O)[O-])c3cccnc23)CC(C)N1` (stereo not given) reads 63.1% (active). The result for `Oc1ccccc1/C=N/NP(=S)(c1ccccc1)c1ccccc1` reads 10.4% (inactive); that for `O=C1c2ccccc2C(=O)N1Cc1nc2ccccc2c(=O)n1-c1ccc(Br)cn1`, -1.8% (inactive). `CCN(CC)c1ccc(N=Cc2c(O)n(-c3ccccc3C)c(=O)[nH]c2=O)cc1`: the inhibition was 19.9% (inactive). With `CCCCCn1c(=O)c(C(=O)Nc2ccncc2)c(O)c2ccccc21`, the inhibition was -5.5% (inactive). Next, `CNc1cc(N2CCN(C)CC2)ccc1[N+](=O)[O-]`: 28.3% (inactive); `CN(C)[C@@H]1C(=O)C(C(N)=O)=C(O)[C@@]2(O)C(=O)C3=C(O)c4c(O)cccc4[C@@](C)(O)[C@H]3[C@H](O)[C@@H]12`: 52.6% (active). As for `CCC(C)NC(=O)c1c(N)n(Cc2ccc3c(c2)OCO3)c2nc3ccccc3nc12` (stereo not given), the inhibition was 61.1% (active). With `Cc1cc(OCc2nn[nH]n2)c2c3c(c(=O)oc2c1)CCCC3`, the inhibition was -9.2% (inactive). Next, `C=CCn1c(O)c(C(C)=Nc2cc(OC)ccc2OC)c(=O)[nH]c1=O`: 13% (inactive).

Consider `CC1CN(c2cc([N+](=O)[O-])ccc2Cl)CC(C)N1` (stereo not given), for which the inhibition was -1.6% (inactive). As to `CN1CCN(c2ccc([N+](=O)[O-])c3cccnc23)CC1`, the inhibition was 63.5% (active). Next, `CN1C(=O)C(=Cc2ccc(-c3cccc(Cl)c3)o2)C(=O)N(C)C1=O`: -7.8% (inactive).

As to `Cc1nc2cc(-c3ccccc3)nn2c(C)c1CCC(=O)N1CCC2(CC1)OCCO2`, the inhibition is 12.2% (inactive). The result for `Cc1ccnc(-n2c(-c3ccco3)nc3ccccc3c2=O)c1` reads 16.7% (inactive); that for `CCOC(=O)C1=C(C)OC(N)=C(C#N)C12C(=O)Nc1ccc(C)cc12` (stereo not given), -2.3% (inactive).

Turning to `O=C1NC(=O)N(Cc2ccccc2)C(=O)/C1=C/N1CCCc2ccccc21`, the inhibition was 6% (inactive). The result for `CNC(=O)Oc1cccc(-c2cn3cc(Cl)ccc3n2)c1` reads 3% (inactive); that for `CC(C)N1CCN(c2ccc(O)cc2)CC1`, 65% (active). As to `COC(=O)c1c(N)n(Cc2ccc(OC)cc2)c2nc3ccccc3nc12`, the inhibition is 0.2% (inactive). Consider `COC(=O)CNC(=O)c1cn(CCC#N)nc1-c1ccc(F)cc1`, for which the inhibition is -0.2% (inactive).

Turning to `COc1ccc(CCn2c(O)c(C=NCc3ccc4c(c3)OCO4)c(=O)[nH]c2=O)cc1OC`, the inhibition was 8.6% (inactive). Turning to `C=CCn1c(O)c(C(CC)=Nc2cc(OC)ccc2OC)c(=O)[nH]c1=O`, the inhibition is 55.7% (active). Consider `CCN(CC)c1ccc(/C=C2\C(=O)NC(=O)N(CC3CCCO3)C2=O)cc1` (stereo not given), for which the inhibition is -4.6% (inactive).

For the compound `CC(C)Oc1cccc(C(=O)C2CCCN(Cc3ccon3)C2)c1` (stereo not given), the inhibition is 4% (inactive). As for `O=[N+]([O-])c1ccc(N2CCCCC2)c2ncccc12`, the inhibition was 72.6% (active). As to `CCSc1cc(C2C(C#N)=C(N)Oc3n[nH]c(C)c32)c(C)o1` (stereo not given), the inhibition was -0.6% (inactive). Next, `CCCCn1c(O)c(C(CC)=NCCN2CCOCC2)c(=O)[nH]c1=O`: -61.4% (inactive); `COc1cc(NC(=O)CN2C3CCC2CC(O)(c2cccnc2)C3)cc(OC)c1` (stereo not given): 5.3% (inactive).

The record behind these values is PubChem BioAssay AID1220 (Sanford-Burnham Center for Chemical Genomics, 2008).
